# Source: PubChem
# mHTT-CaM PPI inh: mHTT-calmodulin interaction abrogation; AID 1671202; 190,000 tested, 3.6% active; inhibition, % at 15 µM; P42858; AlphaScreen His-mHTT/GST-CaM binding, luminescence
# Pf apPOL inh: Pf-apPOL DNA polymerase inhibition; inhibition, % at 10 µM; 210,000 tested, 0.25% active; Recombinant Pf-apPOL, molecular beacon fluorescence, 1.5 h
# A number is an active result; i = inactive; nt = not tested or not shown; ! = a repeat was not active. The sample as a whole holds a higher share of hits than the screen did. Cut-off read from the data, not from the text of the source: active = inhibition above about 50%; inactive = the rest.
SMILES,mHTT-CaM PPI inh,Pf apPOL inh
Fc1ccccc1/C=N/N1CCN(C2c3ccccc3-c3ccccc32)CC1,i,nt
O=C(NCc1ccccn1)c1cccc(N2CCNC(c3ccccc3)C2)n1 (centres undefined),85,i
COc1ccc(NC(=O)C2CCCN(c3nccc4sc(C)cc34)C2)cc1OC (centres undefined),71,i
CCCn1cc2c3c(cccc31)CN(C(=O)c1ccsc1)CC2,i,i
Cc1ccc(N2CC(C(=O)Nc3cccc(C)c3C)CC2=O)cc1 (centres undefined),i,i
COc1ccc(N(CC(=O)Nc2ccc(OCc3ccccc3)cc2)S(C)(=O)=O)cc1OC,i,i
CCCNC(=O)c1cc(C)nc2ccc(Cl)cc12,i,i
Cc1cccc(NC(=O)N2CCC(N3CCN(Cc4ccccc4)C3=O)CC2)c1C,100,i
Cn1c(C(=O)NC2CC2)cc2c1CCN(Cc1cccc(F)c1)C2,i,i
O=C(O)CCCNCC(O)CON=C1c2ccccc2-c2ccccc21 (centres undefined),i,i
COc1ccc(Br)cc1/C=C1/C(=O)N(c2ccccc2)N=C1C,i,i
COc1ccc(C(=O)NC(Nc2ccc(S(N)(=O)=O)cc2)C(Cl)(Cl)Cl)cc1 (centres undefined),i,i
O=C(CN1CCN(C(=O)c2ccc(S(=O)(=O)N3CCCC3)cc2)CC1)c1cccs1,i,i
Cc1cc(O)cc2c1C(=O)C(=Cc1cc3ccccc3o1)O2,55,i
CC(=O)Nc1ccc(N2C(=O)/C(=C/c3ccc(Cl)cc3)C=C2c2ccccc2)cc1,i,i
Cc1cc(O)c2c(c1)OC(=Cc1cccs1)C2=O,59,i
CC(C)Cn1c(=O)c(N2CCN(C(=O)C(C)C)CC2)nc2ccccc21,i,i
Cc1nnsc1C(=O)N1CCN(c2ccc(F)cc2)CC1,nt,i
Cc1nc(Nc2ccc(F)cn2)sc1C(=O)N1CCN(C2CCCCC2)CC1,i,i
Cc1ccc2cc(NC(=O)c3cc(-c4ccccc4)oc3C)ccc2n1,nt,i
O=C(O)c1ccc(S(=O)(=O)c2ccccc2)cc1,i,i
COc1cccc(NC(=O)N2C(=O)C(=O)c3cc(Br)ccc32)c1,73,i
Cc1cc(C(=O)N2CC(C)C(c3nc(-c4ccncc4)no3)C2)n[nH]1 (centres undefined),i,i
Cc1cccc(N2CCN(C(=O)C3CCCN(c4cn[nH]c(=O)c4)C3)CC2)c1 (centres undefined),i,i
CC1(c2ccccc2)CC(C)(C)N(C(=O)CSc2ncn[nH]2)c2ccccc21 (centres undefined),i,i
SMILES,mHTT-CaM PPI inh,Pf apPOL inh
COc1ccccc1/C=C1\C(=O)Nc2ccc(Br)cc21,i,i
O=C1NC(=Nc2ccccc2Cl)S/C1=C/c1ccccc1F,66,i
Cc1ccc(C2=NN(C(=O)CN3CCOCC3)C(c3cc(C)ccc3C)C2)c(C)c1 (centres undefined),65.4,i
COc1ccccc1N(CC(=O)NCc1ccco1)S(C)(=O)=O,i,i
S=C1NC2(CCCCCCC2)NN1c1ccc(Cl)cc1,i,nt
O=C(c1ccc(-c2ccsc2)nc1)N1CCCC1,i,i
Cc1csc(NC(=O)CSc2nnc(NC(=O)c3ccco3)s2)n1,i,i
CC(C)c1ccccc1NC(=O)c1ccc(Br)o1,i,i
CCCCn1c(-c2ccc(S(=O)(=O)N3CCOCC3)cc2)csc1=Nc1ccccc1,i,i
C(#Cc1ccccc1)CN1CCN(CC#Cc2ccccc2)CC1,i,i
OC1(C(F)(F)F)Oc2ccccc2-c2oncc21 (centres undefined),i,nt
O=C(c1cccs1)N1CCCCC1CCN1CCCCC1 (centres undefined),i,i
CNC(=O)c1cc2n(n1)CCCN(Cc1ccc(C)cc1)C2=O,i,i
O=S(=O)(Nc1ccccn1)c1ccc2[nH]c3c(c2c1)CCCCC3,i,i
Nc1ccc(-c2nc3ccc(-c4ccc5nc(-c6ccc(N)cc6)[nH]c5c4)cc3[nH]2)cc1,100,i
Clc1ccc2c(c1)Nc1ccccc1S2,i,nt
Cc1ccc(C(=O)N2CCc3sc(C(=O)NC4CCCCC4)cc3C2)cc1,i,i
CCOc1cccc2nnc(NC(=O)c3ccc(C)cc3)n12,50.9,i
Cc1cc(Nc2ccc(Cl)c(Cl)c2)n2ncnc2n1,i,i
O=C1CC(c2ccccc2)CC2=C1C(c1ccc(Cl)cc1)Nc1ccccc1N2 (centres undefined),i,i
Cc1ccc(NC(=O)COc2ccccc2)cc1[N+](=O)[O-],i,i
OC(COC12CC3CC(CC(C3)C1)C2)CN1CCOCC1 (centres undefined),i,i
CC(C)Cc1ccc(-c2csc(Nc3ccc4c(c3)OCO4)n2)cc1,66.9,i
O=C1CCCc2c1nc(-c1cccc([N+](=O)[O-])c1)n2O,i,i
CN(C)CCNC(=O)CC12CC3CC(C1)CC(c1ccccc1)(C3)C2,64,i
SMILES,mHTT-CaM PPI inh,Pf apPOL inh
Cc1oc(C2CCN(C(=O)Cc3cccs3)CC2)nc1C(=O)N1CCCC1,i,i
CCOc1ccc(-c2nc3s/c(=C\c4cc(Br)ccc4OC)c(=O)n3n2)cc1,i,55
Cc1cccc(N=Cc2cc(Cl)cc([N+](=O)[O-])c2O)c1,i,i
CCNc1cc(N2CCC(CCC(=O)Nc3cc(C)ccc3OC)CC2)ncn1,54.9,i
Oc1ccc(C2CC(c3ccccc3O)=NN2)cc1 (centres undefined),96,i
COc1ccc(NC(=O)CN2C(=O)C(c3ccc(C)cc3)=NC23CCCCC3)cc1,i,i
CCN(CC)c1ccc(CNc2ccc3c(c2)ncn3C)cc1,84,i
O=C(O)c1cccc2c1NC(C(=O)O)C1CC=CC21 (centres undefined),77.3,i
CN1CCc2c(sc3c2C(=O)NC(c2ccc(COc4ccc(Cl)c(Cl)c4)o2)N3)C1 (centres undefined),81,i
COc1ccc(Cl)cc1-c1nc(C=Nc2cc(C)ccn2)c(O)o1,i,i
CC(C)C[C@H]1COc2cccc(N3CCN(Cc4ccccc4F)CC3)c2S(=O)(=O)N1,80,i
CCCC(C)C(=O)Nc1ccc(OCC)cc1 (centres undefined),100,i
CCN1c2cc(C(=O)NCc3cccc(Cl)c3)ccc2C(=O)N2CCCCC21 (centres undefined),i,i
COc1ccc(C2C(C#N)=C(N)Oc3n[nH]c(-c4ccccn4)c32)c(OC)c1OC (centres undefined),i,i
Cc1cccc(COC[C@H](Cc2ccccc2)N2CCN(C(=O)c3cccc(Cl)c3)CCC2=O)c1,98.1,i
O=C1c2ccccc2C(=O)c2cc(S(=O)(=O)Nc3ccccc3F)ccc21,i,i
CN1CCCc2cc(CCNC(=O)c3ccccc3Br)ccc21,i,i
O=C(Nc1ccc2c(c1)OCO2)C1CCCN(c2cnn(Cc3ccccc3)c(=O)c2)C1 (centres undefined),69,i
COc1cccc(C(Nc2cc(C)ccn2)c2ccc3cccnc3c2O)c1 (centres undefined),99,i
Cc1ccc(NC(=O)C2CCCN(c3cnn(C)c(=O)c3)C2)cc1C (centres undefined),i,i
Cc1ccc(NC(=O)N2CCC3(CC2)Nc2cc(F)ccc2-n2cccc23)cc1C,54.3,i
